Screens from PubChem.
Lamin A splicing – qHTS Assay for Modulators of Lamin A Splicing; HeLa LMNA splicing GFP/RFP minigene ratio, 48 h; Potency, µM (titrated, usually from 46.1 µM), inactives show at the top dose ratio change, negative = inhibition, actives largely listed as inhibitors; hit rate 0.01% among 200,000; active = well fitted inhibition curve with a large enough effect in the signal ratio, with a control signal flat, not every such curve was filed as active; inconclusive = small, poorly fitted or top-dose-only effect, or effect the other way, or a change in a side signal; the % refers to the signal ratio; also: % is scaled to controls: 0 for no effect and ±100 for the full control effect
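Read-out is the ratio of GFP to DsRed2 object intensity, acquired by 488 nm laser-scanning cytometry on HeLa lamin A-EGFP minigene reporter cells. Compound incubation 48 hrs at 37 °C in Opti-MEM with 2% FBS; DMSO 0.5% final.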
HTT ATP protect – qHTS Multiplex Assay to Identify Dual Action Probes in a Cell Model of Huntington: Cytoprotection (ATP). PC12 HTT-Q103 induced, cytoprotection, ATP luminescence, 40 h. Potency, µM (series often up to 56.4 µM), inactives show cytoprotection (ATP increase), usual class: activators. hit rate 0.14% among 230,000; also: % of control where 0% means no effect; nearly all actives have a fitted effect of over 45% in size
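Rat PC12, Q103 Htt exon1-GFP fusion, ecdysone promoter; tebufenozide inducer 100 nM final; compound titration; qHTS, 1500 cells/well; ATPlite luminescent read.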
HPGD inh – qHTS Assay for Inhibitors of HPGD (15-Hydroxyprostaglandin Dehydrogenase); 15-hydroxyprostaglandin dehydrogenase [NAD(+)] (Homo sapiens), P15428; purified HPGD, NADH fluorescence kinetic, PGE2 substrate; Potency, µM, for inactives: top-dose activity change, negative = inhibition, actives largely listed as inhibitors; hit rate 4.3% among 150,000; AID 894, 2007; active = well fitted inhibition curve with a large enough effect, not every such curve was filed as active; inconclusive = small, poorly fitted or top-dose-only effect, or another doubt; inactive = no such curve, though single readings can be large or run the other way; also: % is scaled to controls: 0 for no effect and ±100 for the full control effect
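NADH formation kinetics: reaction with 30 uM PGE2 and 1 mM NAD+ (final), 20 nM enzyme, Tris-HCl pH 8 with Tween 20, after 15 min compound preincubation at room temperature. Fluorescence change, last versus first of five reads.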
ALDH1A1 inh – qHTS Assay for Inhibitors of Aldehyde Dehydrogenase 1 (ALDH1A1). Purified ALDH1A1, NADH fluorescence, propionaldehyde substrate. Potency, µM (top dose mostly 75.3 µM), without a hit: at the top dose activity, negative = inhibition, actives largely listed as inhibitors. hit rate 7.3% among 220,000. AID 1030, 2008; active = well fitted inhibition curve with a large enough effect, not every such curve was filed as active; inconclusive = small, poorly fitted or top-dose-only effect, or another doubt; inactive = no such curve, though single readings can be large or run the other way;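 also: plate controls were no enzyme wells and a reference inhibitor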
Target sequence (P00352 whole entry, looked up): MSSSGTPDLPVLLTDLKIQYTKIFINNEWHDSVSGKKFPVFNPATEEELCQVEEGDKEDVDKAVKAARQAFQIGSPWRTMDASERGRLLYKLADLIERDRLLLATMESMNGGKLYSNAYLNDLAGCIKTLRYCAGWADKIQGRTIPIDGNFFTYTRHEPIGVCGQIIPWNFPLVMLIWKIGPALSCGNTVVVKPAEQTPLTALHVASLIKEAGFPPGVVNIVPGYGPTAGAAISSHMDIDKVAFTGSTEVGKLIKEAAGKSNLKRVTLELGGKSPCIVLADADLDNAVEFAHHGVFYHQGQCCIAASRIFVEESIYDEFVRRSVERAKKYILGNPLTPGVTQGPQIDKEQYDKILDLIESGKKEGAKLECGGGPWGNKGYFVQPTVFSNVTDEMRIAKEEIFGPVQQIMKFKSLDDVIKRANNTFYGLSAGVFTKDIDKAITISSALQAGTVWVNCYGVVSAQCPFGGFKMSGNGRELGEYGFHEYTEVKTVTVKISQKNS
HTT aggregate – qHTS Multiplex Assay to Identify Dual Action Probes in a Cell Model of Huntington: Aggregate Formation (GFP); PC12 HttQ103-GFP aggregates, Acumen cytometry, 40 h; Potency, µM (titrated, usually from 46.1 µM), for the others: top-dose activity change, negative = inhibition, most hits filed as inhibitors; AID 1688, 2009; hit rate 1.1% among 220,000; also: % is scaled to controls: 0 for no effect and ±100 for the full control effect; nearly all actives have a fitted effect of over 60% in size
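Aggregates are detected as GFP objects 1–25 µm with signal 6 STDEV over background in lysates of induced PC12 cells. These carry Huntingtin exon 1 with 103 glutamines fused to GFP under an ecdysone promoter; compounds titrated.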
The depositor's hits bear a star; u = inconclusive; x = no result shown; [ ] = remark or other dose. In the library only some 8.8% were active in any assay of this set; here they are far more common. Unless noted, calls follow the shape of the dose curve; as a rule, active = well fitted curve in the direction sought with a large enough effect; inconclusive = small, poorly fitted or top-dose-only effect, or another doubt; inactive = no such curve, though single readings can be large; an effect the other way counts as inactive or inconclusive. Potency is read from the fitted curve at half-maximal effect.

SMILES	Lamin A splicing	HTT ATP protect	HPGD inh	ALDH1A1 inh	HTT aggregate
Cc1cc(C)cc(N2CCn3c2nc2c3c(=O)n(CCCc3ccccc3)c(=O)n2C)c1	2%[46 µM]	x	x	x	x
CCN(CC)CCCCCOc1ccccc1OC	5%	1%	-8%	0.028µM*	25%
Fc1cccc(Cc2noc(CN3CCCCC3c3ccccn3)n2)c1 (configuration not stated)	-29%[46 µM]	15%[10 µM]	x	u	8%[9.22 µM]
COc1cc(/C=C2\SC(=S)N(Nc3ccccc3)C2=O)ccc1O	-7%	-21%[10 µM]	-13%	10µM*	u
CCOc1ccc2nc(SCC(=O)Nc3ccc4c(c3)OCO4)sc2c1	u	x	-11%	8%	7%
COc1cc(/C=C2/SC(=S)N(c3ccccc3)C2=O)ccc1Oc1nc(N2CCOCC2)nc(N2CCOCC2)n1	-9%	-1%[10 µM]	-14%	0.4µM*	14%
O=C(NCCc1ccc(Cl)cc1)C(=O)NCC(c1cccs1)S(=O)(=O)c1cccs1 (configuration not stated)	-3%[46 µM]	x	x	x	x
O=C(c1cc2ncc(CCCl)cn2n1)N1CCCCCC1	10%	x	1µM*	u	10%
CCn1c(SCc2cccc(F)c2)nc2c(c1=O)SCC2	x	-58%	x	14µM*	-16%
CCCCn1c(O)c(/C=C/C=C/C=Nc2ccccc2)sc1=S	u	-19%	x	18µM*	15%
Cc1cc(O)c(C(C)C)cc1CN1CCCCC1	x	6%[10 µM]	-3%	-2%[13.5 µM]	x
CCC(CO)NC1=CC(=O)CCC1 (configuration not stated)	11%[9.22 µM]	5%	x	10%	21%
O=[N+]([O-])c1ccc(Oc2ccc(/C=N/O)cc2)nc1	x	-26%[10 µM]	x	1%	-10%[9.22 µM]
O=C1C=C[C@@H](O)[C@H]2[C@@H]3C(=O)N(c4cccc(Oc5ccccc5)c4)C(=O)[C@@H]3CC[C@H]12	x	0%[10 µM]	x	-12%[13.5 µM]	x
CC(C)(C)C1CCC(=NNC(=O)CN(c2ccccc2)S(=O)(=O)c2ccccc2[N+](=O)[O-])CC1 (configuration not stated)	-7%	x	-20%	10µM*	-8%
C[C@H](CC[C@@H]1OC1(C)C)C1CC[C@H]2[C@@H]3CC=C4C[C@@H](O)CC[C@]4(C)[C@H]3CC[C@]12C (some centres not stated)	x	-2%	x	7%	x
O=C(CSc1nc(=O)n(Cc2ccco2)c2c1CCC2)Nc1ccccc1C(F)(F)F	0%[46 µM]	x	x	x	x
S=C(NCc1cccnc1)Nc1ccc(Oc2ccccc2)cc1	u	-205%	x	32µM*	u
CSc1ccccc1C(=O)Nc1ccc2c(c1)OCO2	x	3%	x	1%	-26%
Cc1ccc(/C=C2/C(=O)N(c3ccccc3)C(=S)N2C)o1	4%	26%[10 µM]	-23%	4µM*	27%
CCC(C(=O)OCc1cc(=O)n2nc(C)sc2n1)c1ccccc1 (configuration not stated)	2%[46 µM]	x	x	x	x
CN(C)S(=O)(=O)c1cccc2c1C(=O)c1ccccc1C2=O	-5%	x	-10%	u	9%
CC1(C)CC(=O)C2=C(C1)NC(SCC(=O)Nc1ccccc1)=C(C#N)C2c1ccco1 (configuration not stated)	u	12%	-8%	13µM*	-19%
CC(C)N1CCc2c(sc(NC(=S)NC(=O)c3ccccc3)c2C#N)C1	-11%	-2%[10 µM]	u	13µM*	2%
COc1cc(SC)ccc1C(=O)N1CCN(c2ccccc2)CC1	-9%[46 µM]	14%[10 µM]	x	-5%	5%[9.22 µM]
SMILES	Lamin A splicing	HTT ATP protect	HPGD inh	ALDH1A1 inh	HTT aggregate
Cc1occc1C(=O)Nc1cccnc1	-4%	0%[0.074 µM]	-20%	u	22µM*
Cc1nnc(SCc2cc(=O)[nH]c(/N=C(\N)Nc3ccccc3)n2)s1	x	-8%[10 µM]	x	x	5%[9.22 µM]
Cc1[nH]nc(N=CC2=C(O)CC(c3ccco3)CC2=O)c1-c1ccc(Cl)cc1 (configuration not stated)	-7%	-29%	-12%	u	6%
COCn1c(=O)c2c(nc(SC3=NCCS3)n2Cc2ccccc2C)n(COC)c1=O	4%	-13%	-17%	2.8µM*	8%
CC(=O)c1c(C)oc2ccc(N(C(C)=O)S(=O)(=O)c3ccc(Cl)c([N+](=O)[O-])c3)cc12	u	-106%	-29%	u	11µM*
CC(=O)Nc1nnc2n1CCS2	-19%[46 µM]	x	x	x	x
CCCN1C(=O)/C(=c2\sc3nc(=O)c(Cc4ccc(C)cc4)nn3c2=O)c2ccccc21	u	-17%	x	6.3µM*	16%
CC(C)c1ccc(C2CC(=O)c3cnc(N4CCc5ccccc5C4)nc3C2)cc1 (configuration not stated)	15%	1%	-20%	-10%	-6%
O=C(CN1C(=O)S/C(=C/c2ccncc2)C1=O)N1CCOCC1	-1%	x	1%	25µM*	3%
CN(C)/C=N/c1sc2c(c1C#N)CC(C)(C)NC2(C)C	-8%	-12%[1.9 µM]	-7%	7%	8%
CCC(=O)N1Cc2ccccc2-c2ccccc2C1=O	12%	3%[0.074 µM]	-5%	-1%	5.6µM*
C/C(CCc1ccccc1)=N/NC(=O)C(=O)NCc1ccccc1	x	x	x	10%	x
COc1ccc(-n2nnnc2SCc2nc3ccccc3s2)cc1	-12%	-35%	u	u	-27%
COc1ccc(NC(=O)CCS(=O)(=O)c2cccc3nonc23)c(OC)c1	-1%	5%	-1%	u	-8%
CCOc1ccc(N2C(=O)Nc3ccccc3C2(O)C(=O)NCc2ccc(F)cc2)cc1 (configuration not stated)	-17%[46 µM]	7%	x	18%	9%
CN1CCCc2cc(C=O)ccc21	-8%	9%[1.9 µM]	u	0.2µM*	-7%
O=C(Nc1ccc2c(c1)OCO2)C(c1ccc(Cl)cc1)N1CCN(C(=O)c2ccco2)CC1 (configuration not stated)	-11%	14%[10 µM]	-5%	-12%	-3%
Cc1ccc(S(=O)(=O)NCC2CCC(C(=O)NCc3cccs3)CC2)cc1 (configuration not stated)	x	-11%	x	0.79µM*	-10%
O=C1CCC=C1C(O)CCc1ccccc1 (configuration not stated)	x	-9%	-9%	-7%	x
Oc1ccc(-c2n[nH]c(=S)n2-c2ccc3c(c2)OCCO3)cc1	-9%	-2%[10 µM]	20µM*	25µM*	30%
COC(=O)CCCn1c(C)cc(C(=O)CCl)c1C	-11%[9.22 µM]	-17%	x	0.5µM*	5%
CCCCC/C=C\C=C\[C@H](O)CCCCCCCC(=O)O	x	17%	x	8%	x
c1ccc2c(c1)ncn2Cc1nnc2sc(-c3ccc4c(c3)OCO4)nn12	-15%	-34%	u	u	19%
